Measured values reported in ChEMBL document CHEMBL4513137, “CO-ADD screening of University of Manchester (UK) compounds”.
Out of some 23,000 compounds screened, about 30 (0.1%) showed an effect of 50% or more. The sample holds strong results, similar compounds and a random draw of the others, so the mix is not that of the screen. Entries with a potency or affinity are not part of this list.

System: Pseudomonas aeruginosa
Settings: Concentration 32 ug.mL-1; ASSAY_TEST Inhibition of Bacterial Growth; detection method Absorption (OD600); MEDIA CAMHB; plate type 384well; NBS; CORNING #3640; time 18 hr

Compared with `COc1ccc(Nc2ccccc2-c2ccc([N+](=O)[O-])cc2)cc1`, `O=[N+]([O-])c1ccc(-c2ccccc2Nc2ccccc2)cc1` is lower in Inhibition: 65.22% for the first, -5.45% for the second.

Going from `O=[N+]([O-])c1ccc(-c2ccccc2Nc2ccccc2)cc1F` to `O=[N+]([O-])c1ccc(-c2ccccc2Nc2ccccc2)cc1C(F)(F)F`, the Inhibition falls from 55.36% to 49.55%.

Going from `O=[N+]([O-])c1ccc(-c2c(Nc3ccccc3)cccc2-c2ccccc2)cc1` to `Cc1ccccc1Nc1ccccc1-c1ccc([N+](=O)[O-])cc1`, the Inhibition falls from 19.1% to -5.81%.

Compared with `c1ccc(Nc2ccccc2-c2ncccn2)cc1`, `CC(=O)c1ccc(-c2ccccc2Nc2ccccc2)cc1` is lower in Inhibition: 60.14% for the first, 28.85% for the second.

Compared with `COc1cccc(Nc2ccccc2)c1-c1c(Cl)cc(Br)cc1Cl`, `Clc1cc(Br)cc(Cl)c1-c1ccccc1Nc1ccccc1` is lower in Inhibition: 61.56% for the first, 32.77% for the second.

`COc1cc([N+](=O)[O-])ccc1-c1c(Nc2ccccc2)cccc1OC` showed an Inhibition of 30.66%.
